# In PubChem BioAssay (NCI):
# This is part of a sample that, as a whole, favours compounds with a hit. Of some 83,000 tested, about 20% had one in any assay.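 For each line, cells grew in 96-well plates with the test compound present at a single concentration for 48 hours.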 Activity calls are given as the source filed them. How the source made its calls: active means growth percent below 10; inactive means the rest.
# Experiments:
# Assay in all cases: NCI-60 one-dose screen, 48 h (100 = growth as untreated, 0 = no growth, -100 = all killed)
# DU-145 prostate = conditions: 10 µM unless noted
# K-562 leukemia = conditions: 10 µM unless noted
# MALME-3M melanoma = conditions: 10 µM unless noted
# MDA-MB-231 breast = conditions: 10 µM unless noted
# RXF 393 renal = conditions: 10 µM unless noted
# SF-268 CNS = conditions: 10 µM unless noted
# SF-295 CNS = conditions: 10 µM unless noted
# SF-539 CNS = conditions: 10 µM unless noted
# UACC-257 melanoma = conditions: 10 µM unless noted
# M14 melanoma = conditions: 10 µM unless noted
# HCT-15 colon = conditions: 10 µM unless noted
# HT29 colon = conditions: 10 µM unless noted
# SNB-75 CNS = conditions: 10 µM unless noted
# SNB-19 CNS = conditions: 10 µM unless noted
# U251 CNS = conditions: 10 µM unless noted
# PC-3 prostate = conditions: 10 µM unless noted
# SK-MEL-5 melanoma = conditions: 10 µM unless noted
# UACC-62 melanoma = conditions: 10 µM unless noted
# LOX IMVI melanoma = conditions: 10 µM
# SK-MEL-28 melanoma = conditions: 10 µM unless noted
SMILES,growth (DU-145 prostate),growth (K-562 leukemia),growth (MALME-3M melanoma),growth (MDA-MB-231 breast),growth (RXF 393 renal),growth (SF-268 CNS),growth (SF-295 CNS),growth (SF-539 CNS),growth (UACC-257 melanoma),growth (M14 melanoma),growth (HCT-15 colon),growth (HT29 colon),growth (SNB-75 CNS),growth (SNB-19 CNS),growth (U251 CNS),growth (PC-3 prostate),growth (SK-MEL-5 melanoma),growth (UACC-62 melanoma),growth (LOX IMVI melanoma),growth (SK-MEL-28 melanoma)
O=[N+]([O-])c1ccc(C2N(Cc3ccc(Cl)cc3)CCN2Cc2ccc(Cl)cc2)cc1,107% (inactive),67% (inactive),109% (inactive),79.6% (inactive),74.4% (inactive),90.1% (inactive),92.1% (inactive),86.3% (inactive),92% (inactive),86.2% (inactive),84.9% (inactive),73.3% (inactive),74.1% (inactive),96.7% (inactive),87.6% (inactive),82.3% (inactive),88.8% (inactive),102% (inactive),96.9% (inactive),96.3% (inactive)
O=C(Nc1cccc(C(F)(F)F)c1)Oc1ccc(Cl)c2cccnc12,39.6% (inactive),16.2% (inactive),-2.66% (active),22.7% (inactive),68.6% (inactive),15.1% (inactive),4.11% (active),50.9% (inactive),-60% (active),24.9% (inactive),2.21% (active),74.3% (inactive),65.9% (inactive),46.1% (inactive),9% (active),-40.1% (active),34% (inactive),32.4% (inactive),2.8% (active),58.3% (inactive)
CN(C)CCN(C)CC(C)(C)C(=O)/C=C/c1ccc(Cl)c(Cl)c1,-99.2% [100 µM] (active),-21.1% [100 µM] (active),-95.5% [100 µM] (active),-98% [100 µM] (active),-95.1% [100 µM] (active),-54.8% [100 µM] (active),-97.9% [100 µM] (active),-99.3% [100 µM] (active),-90.4% [100 µM] (active),-92% [100 µM] (active),-86.4% [100 µM] (active),-77.5% [100 µM] (active),-99.3% [100 µM] (active),-98.6% [100 µM] (active),-95.1% [100 µM] (active),-87.2% [100 µM] (active),-99.3% [100 µM] (active),-95.6% [100 µM] (active),,-98.6% [100 µM] (active)
Cc1cc(I)nc2ccccc12,120% (inactive),108% (inactive),114% (inactive),99.7% (inactive),122% (inactive),105% (inactive),101% (inactive),100% (inactive),119% (inactive),111% (inactive),105% (inactive),109% (inactive),99.7% (inactive),107% (inactive),110% (inactive),96.8% (inactive),104% (inactive),117% (inactive),100% (inactive),112% (inactive)
Clc1ccccc1C(c1ccccc1)(c1ccccc1)n1ccnc1,60.1% (inactive),17% (inactive),39.7% (inactive),59.1% (inactive),23.6% (inactive),57.5% (inactive),19% (inactive),52% (inactive),54.4% (inactive),31% (inactive),22.9% (inactive),27.4% (inactive),44.1% (inactive),58.4% (inactive),42% (inactive),19.6% (inactive),-87% (active),40.8% (inactive),36% (inactive),55.5% (inactive)
CC(=O)N1CC(=O)NC1=S,105% (inactive),97.4% (inactive),95% (inactive),98.3% (inactive),104% (inactive),98.2% (inactive),102% (inactive),101% (inactive),90.4% (inactive),95.1% (inactive),99.9% (inactive),106% (inactive),89.2% (inactive),101% (inactive),94.8% (inactive),97.9% (inactive),103% (inactive),96.1% (inactive),98.5% (inactive),108% (inactive)
CCCCC(C=O)(C=C=C(C)C)CC (stereo unspecified),113% (inactive),111% (inactive),97.7% (inactive),114% (inactive),106% (inactive),102% (inactive),95% (inactive),98% (inactive),98.1% (inactive),102% (inactive),98.2% (inactive),109% (inactive),87.3% (inactive),102% (inactive),96.8% (inactive),92.6% (inactive),104% (inactive),95.8% (inactive),96.8% (inactive),101% (inactive)
Nc1ccc(C(=O)/C=C/c2ccccc2)cc1,62.1% (inactive),14.3% (inactive),93.9% (inactive),98.2% (inactive),104% (inactive),85.8% (inactive),101% (inactive),102% (inactive),108% (inactive),80.4% (inactive),87% (inactive),96.5% (inactive),104% (inactive),91.3% (inactive),91.8% (inactive),74.1% (inactive),102% (inactive),97% (inactive),84.9% (inactive),113% (inactive)
CC(C)(C)c1ccc(CCO)cc1,114% (inactive),91.3% (inactive),82.5% (inactive),102% (inactive),117% (inactive),104% (inactive),88.7% (inactive),88.6% (inactive),97.2% (inactive),104% (inactive),109% (inactive),110% (inactive),96.7% (inactive),95.7% (inactive),103% (inactive),99.8% (inactive),95.6% (inactive),89.5% (inactive),99.5% (inactive),121% (inactive)
COC(=O)Nc1nc2ccc(C3(c4ccc(F)cc4)OCCO3)cc2[nH]1,12.2% (inactive),9.31% (active),31.1% (inactive),30.3% (inactive),0.251% (active),50.5% (inactive),4.04% (active),-13.9% (active),45.5% (inactive),23.3% (inactive),25.9% (inactive),0.785% (active),10.3% (inactive),89.1% (inactive),13.9% (inactive),14.8% (inactive),21.2% (inactive),53.3% (inactive),45.2% (inactive),48.1% (inactive)
CC(C)(C)c1ccc(O)c(Br)c1,105% (inactive),120% (inactive),99.8% (inactive),104% (inactive),91.2% (inactive),95.5% (inactive),95.8% (inactive),102% (inactive),111% (inactive),95.8% (inactive),104% (inactive),103% (inactive),77% (inactive),95.9% (inactive),106% (inactive),101% (inactive),96.4% (inactive),98.2% (inactive),98.3% (inactive),102% (inactive)
S=c1[nH]c2cc(Cl)ccc2s1,104% (inactive),111% (inactive),102% (inactive),99.9% (inactive),121% (inactive),94.2% (inactive),103% (inactive),100% (inactive),108% (inactive),108% (inactive),109% (inactive),102% (inactive),92.3% (inactive),94% (inactive),101% (inactive),94.1% (inactive),95.7% (inactive),88.4% (inactive),97.6% (inactive),110% (inactive)
c1ccc(-c2cccc(-c3ccccn3)n2)nc1,17.8% (inactive),4.95% (active),3.68% (active),44.1% (inactive),26.2% (inactive),19.9% (inactive),19.5% (inactive),5.87% (active),-4.86% (active),-17.8% (active),28% (inactive),26% (inactive),49% (inactive),27.9% (inactive),14.5% (inactive),31.2% (inactive),-50.8% (active),3.51% (active),-0.708% (active),33% (inactive)
CCC(C)(O)Cc1ccc(Cl)cc1 (stereo unspecified),114% (inactive),99.3% (inactive),110% (inactive),95.7% (inactive),101% (inactive),106% (inactive),94.6% (inactive),104% (inactive),108% (inactive),101% (inactive),103% (inactive),103% (inactive),88.2% (inactive),102% (inactive),101% (inactive),94.5% (inactive),91.6% (inactive),101% (inactive),103% (inactive),112% (inactive)
CN(C)CCSC1=Nc2ccc(Cl)cc2C(c2ccccc2Cl)N(C)C1 (stereo unspecified),94.2% (inactive),47.9% (inactive),58.8% (inactive),51.1% (inactive),104% (inactive),86.3% (inactive),59.7% (inactive),58% (inactive),72.3% (inactive),60.3% (inactive),62.5% (inactive),50.9% (inactive),11.9% (inactive),63.1% (inactive),71.2% (inactive),48.5% (inactive),68.7% (inactive),29.2% (inactive),,70.9% (inactive)
C=C(C(N)=O)C(N)C(=O)O (stereo unspecified),99.9% (inactive),100% (inactive),98% (inactive),108% (inactive),111% (inactive),106% (inactive),112% (inactive),110% (inactive),112% (inactive),90.7% (inactive),109% (inactive),100% (inactive),108% (inactive),111% (inactive),,103% (inactive),103% (inactive),114% (inactive),,106% (inactive)
